Bioassay records (PubChem)
Shiga inhibitor = Shiga toxin inhibition | inhibition, % at 38.7 µM | 290,000 tested, 9.2% active | AID 2315 | Vero cells, Shiga toxin protein synthesis inhibition reporter; in the data active means inhibition mostly above about 28%, no sharp cut-off; inactive means mostly below about 43%
Pf growth 48h = P. falciparum growth inhibition at 48 hours (one generation) | P. falciparum luciferase growth in erythrocytes, 48 h | Potency, µM (series often up to 28.7 µM), actives largely listed as inhibitors | AID 504832 | 310,000 tested, 5.9% active
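A one-generation exposure of luciferase-tagged malaria parasites in RPMI 1640/Albumax erythrocyte culture, 37 C and 5% CO2. Inhibition is inferred from decreased luminescence after adding detection reagent.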
HCV inh = inhibitors of hepatitis C virus infection. Huh7.5.1 HCVcc-Cre infection, luciferase reporter, 44 h. Potency, µM (doses to about 41.8 µM), most hits filed as inhibitors. 340,000 tested, 3.4% active. AID 651820
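1,000 cells/well; 4 h culture; + compound; + HCVcc-Cre (~0.5 moi); 44 h; luciferase substrate, RT 15 min; read 15 sec.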
HCMV inh = blocks human cytomegalovirus replication; AID 1259415; HFF cells, HCMV-luciferase reporter, 72 h; hits give low values; 410,000 tested, 4.5% active; activity change, negative = inhibition, % at 57.5 µM; in the data active means activity change below about -60%; inconclusive means no clear call, values can overlap the other calls; inactive means above about -39%
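Human foreskin fibroblasts infected with luciferase-reporter HCMV at MOI 1 PFU/cell, compounds at two doses. Luciferase measured 72 h post infection; normalized to buffer-only basal and Salinomycin (10uM) controls.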
Cycloheximide cs = counter-screen hit for Shiga toxin inhibitors, cycloheximide; cell reporter, cycloheximide protein synthesis inhibition counterscreen; max response, %; 300,000 tested, 12% active; in the data active means max response mostly above about 13%, no sharp cut-off; inactive means mostly below about 14%; further: read at 38.3 µM for the half of the compounds with a filed dose
Pf growth 96h = P. falciparum growth inhibition at 96 hour, primary screen for plastid delayed-death inhibitors. Potency, µM (titrated, usually from 28.7 µM), most hits filed as inhibitors. 320,000 tested, 6.9% active. P. falciparum luciferase reporter growth, 96 h. AID 504834
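Cell-based qHTS: luciferase-tagged P. falciparum in erythrocytes (2% hematocrit, 0.05% parasitemia final) incubated with compounds for 96 hours, 37 C, 5% CO2; luciferase detection reagent then added and luminescence measured.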
Large screens that a line does not name were inactive. This is a sample that favours compounds with a hit; in the whole collection about 21% have one here. Unless noted, the call rests on the fitted dose curve; in most records, active means well fitted inhibition curve with a large enough effect; inconclusive means small, poorly fitted or top-dose-only effect, or another doubt; inactive means no such curve, though single readings can be large or run the other way.

CCOC(=O)Cn1ccc(-c2ccccc2)c(C#N)c1=O	none
CNC(=O)n1cc(C)c(-c2cccs2)n1	HCV inh inconclusive
COc1ccc2c(c1)[C@H]1[C@H](CO2)[C@H](c2ccccc2)[C@]2(C)C(=O)Nc3cc(Cl)ccc3C(=O)N12	Pf growth 48h 5.2µM, HCV inh inconclusive, Pf growth 96h 1.9µM (no result: Shiga inhibitor, HCMV inh, Cycloheximide cs)
O=C(c1ccco1)N1CCN(c2ncnc3c2[nH]c2ccc(Br)cc23)CC1	Pf growth 48h 9.3µM, HCV inh 11µM, HCMV inh inconclusive, Pf growth 96h inconclusive
CC1CN(c2ccc(Cl)cc2[N+](=O)[O-])CCN1S(C)(=O)=O (configuration not stated)	none
CCOC(=O)c1ccc(NC(=O)COc2ccccc2CNC2CCCC2)cc1	Pf growth 48h 4.65µM
Cc1cc(C)n(C(=O)c2cc(F)c(F)cc2C)n1	Shiga inhibitor 70, Cycloheximide cs 25
O=C(NC1CCCC1)C(c1ccncc1)N(C(=O)Cc1cccs1)c1ccccc1 (configuration not stated)	none
COc1ccc(/C=C/C(=O)Nc2ccccc2C)cc1S(=O)(=O)N1CCOCC1	Shiga inhibitor 66, Pf growth 48h inconclusive, HCV inh inconclusive, HCMV inh inconclusive, Cycloheximide cs 62, Pf growth 96h inconclusive
O=c1c2c3c(sc2ncn1/N=C/c1ccccc1)CCCC3	Shiga inhibitor 64, Cycloheximide cs 19
Cc1cc(C(=O)CSc2nc(N)cc(N)n2)c(C)n1-c1cccc(C(F)(F)F)c1	Pf growth 48h inconclusive, HCV inh inconclusive, HCMV inh inconclusive, Pf growth 96h inconclusive
O=C(NC1CCCCC1)C(c1ccc(F)cc1)N(Cc1cccs1)C(=O)CN1C(=O)c2ccccc2S1(=O)=O (configuration not stated)	none
CC(C)(C)C1CCN2CCCC(c3ccc([N+](=O)[O-])cc3)(C1)C21OCCO1 (configuration not stated)	none (no result: Shiga inhibitor, Pf growth 48h, HCV inh, Cycloheximide cs, Pf growth 96h)
COc1ccc(C2CC(c3ccccc3)=NN2C(=O)COC(=O)c2nc3nc(C)cc(C)n3n2)cc1 (configuration not stated)	Pf growth 48h inconclusive, HCV inh 10µM, Pf growth 96h inconclusive
O=C(COC(=O)c1ccco1)Nc1ccc2c(c1)OCO2	Shiga inhibitor 52.9, Cycloheximide cs 24.6
COc1cccc(NS(=O)(=O)c2ccc3c(c2)N(C(C)=O)CCS3)c1	HCMV inh inconclusive, Pf growth 96h inconclusive
Cc1cc(C(=O)CSc2nnnn2C)c(C)n1-c1cccc(F)c1	Shiga inhibitor 122, HCV inh inconclusive, Cycloheximide cs 40, Pf growth 96h inconclusive
Cc1cccc(C(=O)c2c(N)sc3c2CCC(C)C3)c1 (configuration not stated)	Shiga inhibitor 126.1, HCV inh inconclusive, Cycloheximide cs 58.8, Pf growth 96h inconclusive
COc1ccc(NC(=O)C2CCN(S(=O)(=O)c3cccs3)CC2)cc1OC	HCV inh inconclusive, Pf growth 96h inconclusive (no result: Shiga inhibitor, Cycloheximide cs)
COc1ccc(NC(=O)C[C@H]2C(=O)N(Cc3ccccc3)C[C@@H]2Cc2ccccc2)cc1	none (no result: Shiga inhibitor, Pf growth 48h, HCV inh, Cycloheximide cs, Pf growth 96h)
Cc1cccc(C(=O)c2c(N)sc3c2CCCC3)c1	Pf growth 48h inconclusive, HCV inh inconclusive, Pf growth 96h 14.7µM
CCOc1ccccc1NC(=S)NCCc1ccccc1	HCV inh inconclusive, HCMV inh inconclusive
N#CCCN(C(=O)COc1ccc(F)cc1Br)c1ccccc1F	Pf growth 48h inconclusive, Pf growth 96h inconclusive
CCOc1ccc2[nH]c3c(=O)n(CCC4=CCCCC4)cnc3c2c1	none
Cc1ccccc1NC(=S)N(C)Cc1cn(C)c2ccccc12	Pf growth 48h inconclusive, HCMV inh -70
Cc1ccc(S(=O)(=O)N/N=C/c2cccc3c2OCCO3)cc1	Pf growth 96h 2.1µM
c1cc(-n2nnc3cnccc32)ccn1	none
COc1ccc(C(CC(=O)N2CCCC2)c2c(OC)cc(OC)c3c(-c4ccccc4)cc(=O)oc23)cc1 (configuration not stated)	Pf growth 48h 9.28µM, HCV inh inconclusive, Pf growth 96h inconclusive
CC[C@@H](C)C(NC(=O)OC(C)(C)C)c1cn([C@@H](CCCCNC(=O)OC(C)(C)C)C(=O)N2CCN(C(=O)OC(C)(C)C)CC2)nn1 (some centres not stated)	Pf growth 48h inconclusive, Pf growth 96h 4.1µM
O=C(Nc1ccccc1)OCc1cnc(Cl)s1	none
COc1ccc2cnnc(SCC(=O)Nc3ccccc3)c2c1OC	HCV inh inconclusive
CC(C)(C)OC(=O)NC(Cc1ccccc1)C(=O)N1CCC(C(=O)NCC(=O)Nc2ccc(F)cc2)CC1 (configuration not stated)	Pf growth 48h inconclusive, Pf growth 96h 11.7µM
O=C(/C=C/c1cccc([N+](=O)[O-])c1)N1CCN(c2ccccn2)CC1	Pf growth 96h inconclusive
Cc1ccc(Nc2nc(N)nc(CSc3nncn3C)n2)cc1	Shiga inhibitor 64, Cycloheximide cs 28
NC(=O)c1sc2nc3c(cc2c1N)CCCCCC3	Shiga inhibitor 52, HCMV inh inconclusive, Cycloheximide cs 31
Cc1ccc(-c2nc(CSCC(=O)N3CCOCC3)c(C)o2)cc1	Shiga inhibitor 73, Pf growth 48h inconclusive
